# Only some compounds are listed: those with a hit (about 12% of all), similar ones and a draw of the others.
# WT yeast gro inh = growth inhibition of WT yeast, mitochondrial fusion screen. mitochondrial fusion phenotypic screen, WT strain. inhibition, % at 10 µM. 190,000 compounds, 2.1% hits; in the data active = inhibition above about 58%; tested in S. cerevisiae
# CHOP inhibitor = blocks CHOP induction under ER stress; CHO-K1 CHOP-promoter luciferase, tunicamycin-induced, 15-18 h; inhibition, % at 10 µM; 220,000 compounds, 3.8% hits; AID 2732;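 active = compounds that reduced the stress-induced luciferase reporter signal by more than about 70% of percent inhibition, limit read from the data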
# Arbovirus anti = antivirals against arbovirus infection; arbovirus infection cell-based antiviral screen; inhibition, % at 10 µM; 200,000 compounds, 0.37% hits; in the data active = inhibition above about 30%
# L major viab = Leishmania major promastigote growth inhibition; AID 1063; inhibition, % at 10 µM; Leishmania major promastigotes, resazurin fluorescence viability; 200,000 compounds, 9% hits; in the data active = inhibition above about 50%;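 note: promastigotes grown with compound for 44 hours at 28 °C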
# Numbers stand for hits; – = inactive; · = no result given.
SMILES,WT yeast gro inh,CHOP inhibitor,Arbovirus anti,L major viab
NC(=O)c1ccsc1NC(=O)c1ccc(S(=O)(=O)N2CCCc3ccccc32)cc1,–,–,–,99
CCC(=O)Nc1nc(-c2cc([N+](=O)[O-])cs2)cs1,–,–,–,90
CSc1ccccc1NC(=O)CN1CCN(Cc2ccccc2)CC1,–,–,–,–
Cc1oc(-c2ccc(Cl)cc2)nc1CN1CCC(C(=O)NCCCN2CCOCC2)CC1,–,–,–,101
COc1ccccc1NS(=O)(=O)c1cccc(C(=O)NN)c1,–,–,–,–
O=C(COc1ccc2ccccc2c1)Nc1nc2ccccc2[nH]1,–,78,–,–
CC(C)NC(=O)c1ccccc1NC(=O)Cc1ccc([N+](=O)[O-])cc1,–,–,–,–
Cc1ccc(C(=O)NCc2ccc(N3CCN(C(=O)OC(C)(C)C)CC3)cc2)cc1,61,–,–,–
N#C/C(=C\c1c(N2CCCCC2)nc2ccccn2c1=O)S(=O)(=O)c1ccccc1,·,–,·,·
COc1nc(Nc2ccc([N+](=O)[O-])cc2)nc(NC(C)C)n1,–,–,–,97
CC(C)(C)NC(=O)COC(=O)/C=C/c1ccccc1[N+](=O)[O-],–,–,–,–
c1cncc(Cc2cc3ccccc3[nH]2)c1,–,–,–,50.3
Cc1cc(C)nc(Sc2ccc(/C=C(\C#N)C(N)=O)o2)n1,–,–,–,–
CCCN(CCC)C(=O)CC(c1ccccc1)c1cc(C)ccc1O (configuration not stated),–,–,–,–
Cc1oc(-c2cc(F)ccc2F)nc1CN1CCCN(C(=O)c2ccco2)CC1,–,–,–,–
CCOC(=O)C(=O)c1csc(NC(=O)COc2ccc(N(C)S(=O)(=O)c3ccc(F)cc3)cc2)n1,–,–,–,–
CC(C)c1nnc(NC(=O)CCC(=O)NCc2cccs2)s1,–,–,–,–
O=C(NN1C(=O)c2ccccc2NC1c1ccccn1)c1ccccc1 (configuration not stated),–,–,–,–
Cc1ccc(SCC(=O)Nc2cccc(NC(=O)c3ccco3)c2)cc1,–,–,–,77
CN1/C(=C\C(=O)Nc2ccc(F)cc2)C(C)(C)c2ccccc21,74,–,–,–
CC1CCCCN1S(=O)(=O)c1ccc(C(=O)Nc2sccc2C(N)=O)cc1 (configuration not stated),–,–,–,–
C/C(=N\OC(=O)Nc1ccccc1)c1cnn(-c2cc(C(F)(F)F)cc(C)n2)c1C,·,–,·,·
COc1ccc(Oc2nc3c(C)cccn3c(=O)c2/C=C(\C#N)C(N)=O)cc1,·,–,·,·
COc1ccc(-n2c(CN3CCN(c4ccccn4)CC3)nc3ccc([N+](=O)[O-])cc3c2=O)c(OC)c1,–,–,–,–
N#CC(C#N)=C/C(C#N)=C(/N)N1CCN(c2ccc(Cl)cc2)CC1,–,80.4,–,–
SMILES,WT yeast gro inh,CHOP inhibitor,Arbovirus anti,L major viab
COc1cc(S(=O)(=O)Nc2ccccc2C)ccc1Cl,–,–,–,–
CC(Nc1nc(-c2ccccc2)nc2ccccc12)c1ccccc1 (configuration not stated),–,–,–,98
O=C(c1ccc(F)cc1)C(CN1CCOCC1)c1ccccc1 (configuration not stated),81.1,·,–,100.6
O=C(Nc1ccc2c(c1)C(=O)NC2=O)c1ccc2ncsc2c1,–,–,–,–
Cc1cccc(C)c1N(CC(=O)N/N=C/c1cc(Br)c(C)o1)S(C)(=O)=O,–,–,–,71
CCCCOc1ccc(C(=O)OC2CC(C)N(C)CC2C)cc1 (configuration not stated),–,–,–,98
COc1ccc(/C=N/Nc2nnc(Cc3ccc(OC)c(OC)c3)c(=O)[nH]2)cc1OC,–,–,–,81
CC1CCN(CCCn2c(=S)[nH]c3ccccc3c2=O)CC1,–,–,–,100
Cc1ccc2nc(N(CCCN(C)C)C(=O)COc3ccc(Cl)cc3)sc2c1,91,–,–,–
O=S(=O)(c1ccc(Cl)s1)N1CCC(Cc2ccccc2)CC1,–,–,–,–
COc1cc([C@H]2[C@@H]3CCCC[C@]3(O)CCN2Cc2ccccc2F)ccc1O,–,–,–,–
COc1ccc(C2c3ccc(O)cc3Oc3ncn(Cc4ccco4)c(=N)c32)cc1 (configuration not stated),·,–,·,·
CCCn1c(C(=O)OC)cc2c1ccn2-c1ccc(F)cc1,–,71,–,99
COC1CCN(C(=O)c2ccc(OC3CCN(Cc4ccccn4)CC3)cc2)CC1,–,–,–,–
O=C(c1cccc(F)c1)N1CCCC(C(=O)N2CCN(c3ccccc3)CC2)C1 (configuration not stated),·,–,·,·
Cc1ccc(C(=O)Nc2cc(C(C)C)c(O)c(C(C)C)c2)cc1,–,74,–,–
